From PubChem BioAssay (NCI)
This is part of a sample that, as a whole, favours compounds with a hit. Of some 83,000 tested, about 20% had one in any assay.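 A percent growth of 40 corresponds to 60% growth inhibition; 0 means no net growth; -100 means all cells died. Active threshold: below 10.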 Activity calls are given as the source filed them.

test system: HCT-15 colon; experiment: NCI-60 one-dose screen, 48 h (100 = growth as untreated, 0 = no growth, -100 = all killed); conditions: 10 µM unless noted

SMILES | growth
CS(=O)(=O)Nc1cc(-c2ccc3ncnc(Nc4ccc5c(cnn5Cc5ccccn5)c4)c3c2)cnc1Cl | 99.2% (inactive)
CO[C@H]1/C=C(/C)CCC[C@H](C)[C@H](O)[C@@H](C)C(=O)C(C)(C)[C@@H](O)CC(=O)O[C@@H]1/C(C)=C/c1csc(C)n1 | 16.3% (inactive)
COc1ccc2nc3ccc(OC)cc3c(SCCCN)c2c1 | 47.3% (inactive)
CCCCCCCCCCCCCCCC(N)c1ccccc1 (configuration not stated) | -73.9% (active)
CC1=C(Nc2ccc(N3CCN(C)CC3)cc2)C(=O)c2cncnc2C1=O | 94.2% (inactive)
CN(C)c1ccc(/C=C/C(=O)c2ccc(-n3cc(CN4CCN(c5cc6c(cc5F)c(=O)c(C(=O)O)cn6C5CC5)CC4)nn3)cc2)cc1 | 63.4% (inactive)
CCN(CC)c1nc(SCc2ccccc2Cl)ncc1C | 96.4% (inactive)
CCN1CCN(Cc2cn(CC(=O)Nc3ccc4c(ccn4Cc4ccccc4)c3)nn2)CC1 | 109% (inactive)
O=C(O)[C@@H]1c2ccccc2-c2ccccc2[C@H]1C(=O)O | 101% (inactive)
O=C1CC(N2C(=O)/C(=C/C(Cl)=C\c3ccc([N+](=O)[O-])cc3)SC2=S)C(=O)N1c1ccc(Cl)cc1 (configuration not stated) | -8.75% (active)
CCc1ccc(Oc2cn[nH]c2-c2ccc(OCCc3ccc(F)cc3)cc2O)cc1 | 74.3% (inactive)
CC1(C)CCC(S(=O)(=O)c2ccc3c(c2)/C(=N\O)c2cc(S(=O)(=O)N4CCC(O)(c5cccc(C(F)(F)F)c5)CC4)ccc2-3)CC1 | 16.3% (inactive)
Cc1cc(Cl)ccc1Nc1nc(C(F)(F)F)ccc1C(=O)N/N=C/c1ccc([N+](=O)[O-])cc1 | -1.51% (active)
CCOC(=O)c1[nH]c(=O)c2c(C)nc(-c3ccccc3)cc2c1O | 100% (inactive)
Oc1ccc(CN2CCC(N3CCCCC3)CC2)c2cccnc12 | 18% (inactive)
COc1cccc([C@H]2c3[nH]c4ccccc4c3C[C@H]3C(=O)N(CCCCCCC(=O)NO)CC(=O)N23)c1 | 105% (inactive)

SMILES | growth
C=CC(=O)NCc1ccc(Nc2nccc(-c3ccc(N4CCCC4)c(C#N)c3)n2)cc1 | 19.7% (inactive)
CC1=C(C(=O)OC(C)C)C(c2ccc3c(c2)OCO3)NC(=S)N1 (configuration not stated) | 100% (inactive)
CCOC(=O)Cn1c(O)c(N=Nc2ccc(S(N)(=O)=O)cc2)c2cc(Br)ccc21 | 85.4% (inactive)
O=C(Cn1c2c(c3ccccc31)CCCC2)Nc1ccc(-c2nc3ccccc3s2)cc1 | 101% (inactive)
COC(C(=O)[C@@H](O)[C@@H](C)O)[C@@H]1Cc2cc3cc(O[C@H]4C[C@@H](O[C@H]5C[C@@H](O)[C@H](O)C(C)O5)[C@H](O)C(C)O4)c(C)c(O)c3c(O)c2C(=O)[C@H]1O[C@H]1C[C@@H](O[C@H]2C[C@@H](O[C@H]3C[C@@H](O)[C@H](OC)C(C)O3)[C@@H](O)C(C)O2)[C@H](O)C(C)O1 (some centres not stated) | 8.46% (active)
CCCCCCCCn1ccc2cc(NC(=O)CN3CCN(c4nc(C)cc(Cl)n4)CC3)ccc21 | 77.1% (inactive)
COc1ccc(/C=N/NC(=O)CCN2c3ccccc3Sc3ccccc32)cc1 | 43.9% (inactive)
CNC(=O)c1cc(Oc2ccc3c(c2)sc2nc(-c4cc(OC)c(OC)c(OC)c4)cn23)ccn1 | 54.1% (inactive)
CCCCCCNC(=O)Oc1ccc(/C(=C(/C)Cc2ccc(OC)cc2)c2ccc(OCCCN(C)C)cc2)cc1 | -6.62% (active)
Cn1ccnc1C(=O)C(=O)Nc1ccc(CC(=O)Nc2ccccc2)cc1 | 96.9% (inactive)
C=CCc1c(O)c(C(=O)/C=C/c2ccc(Cl)cc2)c(OC)c2ccoc12 | 41.3% (inactive)
C=C(CNCCc1ccc(O)cc1)[C@@H]1CC[C@]2(CO)CC[C@]3(C)[C@H](CC[C@@H]4[C@@]5(C)CCC(NCCO)C(C)(C)[C@@H]5CC[C@]43C)[C@@H]12 (some centres not stated) | -80.9% (active)
CCOC(=O)CNP(=O)(OC[C@@H](Cc1ccccc1)NC(=O)c1cc2ccccc2s1)Oc1ccccc1 (some centres not stated) | 43.5% (inactive)
COc1ccc(OC)c(C(=O)/C=C/c2cc3c(c(OC)c2OC)OCO3)c1 | 47.3% (inactive)
C=C(C)[C@@H]1CC[C@]2(C)[C@H](CC=C3[C@@H]4[C@H](C)[C@@H](C)CC[C@]4(CO)CC[C@]32C)[C@@]1(C)CCCN | -39.1% (active)
O=C1/C(=C/c2ccc(F)cc2)COc2ccc(O)cc21 | 60.7% (inactive)
